Molecular target: Death-associated protein kinase 1 (Homo sapiens) (UniProt P53355)
Conditions: at 1 µM

Sequence of Death-associated protein kinase 1 (Homo sapiens) (P53355 whole entry, looked up): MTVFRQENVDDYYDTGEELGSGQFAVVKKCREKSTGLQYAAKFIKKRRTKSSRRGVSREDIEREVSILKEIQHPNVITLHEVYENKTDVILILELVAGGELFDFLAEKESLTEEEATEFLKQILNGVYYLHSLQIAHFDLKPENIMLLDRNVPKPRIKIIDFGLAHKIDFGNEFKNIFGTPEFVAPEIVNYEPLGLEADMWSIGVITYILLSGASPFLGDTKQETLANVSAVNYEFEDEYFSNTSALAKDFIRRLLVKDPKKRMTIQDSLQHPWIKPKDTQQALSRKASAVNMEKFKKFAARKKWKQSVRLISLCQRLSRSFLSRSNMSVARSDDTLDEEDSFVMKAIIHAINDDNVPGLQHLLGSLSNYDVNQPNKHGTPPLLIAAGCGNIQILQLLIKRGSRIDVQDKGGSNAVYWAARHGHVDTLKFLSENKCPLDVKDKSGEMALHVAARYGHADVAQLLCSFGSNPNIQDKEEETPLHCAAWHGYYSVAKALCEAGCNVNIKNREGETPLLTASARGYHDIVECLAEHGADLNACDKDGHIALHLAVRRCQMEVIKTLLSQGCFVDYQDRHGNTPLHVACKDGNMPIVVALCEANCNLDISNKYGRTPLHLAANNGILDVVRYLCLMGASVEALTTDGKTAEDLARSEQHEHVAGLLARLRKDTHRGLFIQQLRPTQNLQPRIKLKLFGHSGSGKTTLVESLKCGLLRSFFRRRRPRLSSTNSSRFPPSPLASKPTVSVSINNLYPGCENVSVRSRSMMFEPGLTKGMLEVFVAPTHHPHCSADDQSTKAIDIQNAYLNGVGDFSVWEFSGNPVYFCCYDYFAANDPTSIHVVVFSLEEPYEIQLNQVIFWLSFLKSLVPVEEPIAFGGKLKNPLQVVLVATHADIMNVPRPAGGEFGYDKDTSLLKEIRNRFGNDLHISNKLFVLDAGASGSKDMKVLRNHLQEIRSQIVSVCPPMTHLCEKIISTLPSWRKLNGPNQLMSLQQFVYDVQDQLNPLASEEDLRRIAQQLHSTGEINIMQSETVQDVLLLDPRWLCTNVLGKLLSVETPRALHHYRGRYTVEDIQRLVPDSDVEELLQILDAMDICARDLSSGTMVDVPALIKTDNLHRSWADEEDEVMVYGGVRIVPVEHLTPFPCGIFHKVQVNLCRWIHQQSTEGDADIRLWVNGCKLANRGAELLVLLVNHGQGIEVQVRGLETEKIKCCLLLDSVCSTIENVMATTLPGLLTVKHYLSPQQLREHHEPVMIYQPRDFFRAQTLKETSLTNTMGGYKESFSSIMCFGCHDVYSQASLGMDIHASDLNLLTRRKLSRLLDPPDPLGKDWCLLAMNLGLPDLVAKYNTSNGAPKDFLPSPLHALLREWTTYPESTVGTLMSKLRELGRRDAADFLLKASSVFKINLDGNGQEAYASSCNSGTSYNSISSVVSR

Row | SMILES | residual activity
1 | COc1cc2ncnc(Nc3ccc(NC(=O)c4ccccc4)cc3)c2cc1OC | 95%
2 | O=c1cc(N2CCNCC2)oc2c(-c3ccccc3)cccc12 | 96%
3 | CC(=O)O/N=C1\C(=C2\C(=O)Nc3cc(Br)ccc32)Nc2ccccc21 | 98%
4 | Nc1ncnc2[nH]nc(Nc3ccc(F)cc3)c12 | 102%
5 | CO[C@H]1C[C@@H]2CC[C@@H](C)[C@@](O)(O2)C(=O)C(=O)N2CCCC[C@H]2C(=O)O[C@H]([C@H](C)C[C@@H]2CC[C@@H](O)[C@H](OC)C2)CC(=O)[C@H](C)/C=C(\C)[C@@H](O)[C@@H](OC)C(=O)[C@H](C)C[C@H](C)/C=C/C=C/C=C/1C | 95%
6 | N#CC(C#N)=C(N)/C(C#N)=C/c1ccc(O)cc1 | 85%
7 | O=C(NC(NC(=S)Nc1ccc(F)c([N+](=O)[O-])c1)C(Cl)(Cl)Cl)C(c1ccccc1)c1ccccc1 (stereo unspecified) | 90%
8 | COc1ccc(S(=O)(=O)N(CCO)c2ccccc2CN(C)C/C=C/c2ccc(Cl)cc2)cc1 | 86%
9 | Oc1c2ccccc2c2c3c(cccc13)N=N2 | 91%
10 | Nc1ncnc2c1c(-c1ccc(Oc3ccccc3)cc1)cn2C1CCCC1 | 91%
11 | Oc1cccc(-c2nc(N3CCOCC3)c3oc4ncccc4c3n2)c1 | 99%
12 | Cn1nc2c3c(cccc31)C(=O)c1ccccc1-2 | 85%
13 | c1ccc(-c2n[nH]c3c2oc2ccccc23)cc1 | 94%
14 | c1ccc2c(-c3ccncc3)c[nH]c2c1 | 85%
15 | CO[C@@H]1[C@H](N(C)C(=O)c2ccccc2)C[C@H]2O[C@]1(C)n1c3ccccc3c3c4c(c5c6ccccc6n2c5c31)C(=O)NC4 | 63%
16 | Fc1ccc(-c2nc3n(c2-c2ccncc2)CCS3)cc1 | 85%

Row | SMILES | residual activity
17 | c1ccc(-c2n[nH]cc2-c2ccnc3ccccc23)nc1 | 91%
18 | CC(C)(C)c1nc2c3ccc(F)cc3c3c(=O)[nH]ccc3c2[nH]1 | 8%
19 | O=C1NC(=O)c2cc(Nc3ccc(F)cc3)c(Nc3ccc(F)cc3)cc21 | 87%
20 | COc1cc2ncnc(Nc3ccc(Oc4ccccc4)cc3)c2cc1OC | 100%
21 | N#Cc1cnc2cnc(NCc3cccnc3)cc2c1Nc1ccc(F)c(Cl)c1 | 69%
22 | Cc1ccc(S(=O)(=O)/C=C/C#N)cc1 | 88%
23 | Cn1cc(/C=C2\C(=O)Nc3ccc(S(N)(=O)=O)cc32)c2ccccc21 | 94%
24 | Cc1ccc(NC2=CC(=O)c3sc(C)nc3C2=O)cc1 | 87%
25 | Oc1n[nH]c2nnc(-c3c(-c4ccccc4)nn4ccccc34)cc12 | 52%
26 | O=C1NC(=O)/C(=C\c2ccc3nccnc3c2)S1 | 87%
27 | Nc1n[nH]c2nnc(-c3c(-c4ccccc4)nn4ccccc34)cc12 | 83%
28 | Cc1nc(-c2ccccc2)c(-c2ccncc2)o1 | 81%
29 | Cc1cncc2cccc(S(=O)(=O)N3CCCN(C(=O)CN)C[C@H]3C)c12 | 88%
30 | CCN(CC)CCCCN1c2ccccc2Oc2ccc(Cl)cc21 | 107%
31 | CCOc1cc2ncnc(Nc3cccc(Br)c3)c2cc1OCC | 83%
